Reference: PubChem BioAssay AID1159580 (chemical genetic matrix, 2015)
Where “and” joins values, the source holds several entries; their conditions need not be identical. Equal values may be shown once. Screen size: about 5,500 compounds; about 2,000 (36%) were called active. About 18% were inconclusive and are not listed. No stated cut-off is given here; in the data, active means normalized growth mostly below about 0.91 (no sharp cut-off); inconclusive means no clear call, values can overlap the other calls; inactive means mostly above about 0.92. This is one part of the list.

Test: chemical genetic growth profiling, strain panel (AID 1159580);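 further: tested at 20 µM; growth read once vehicle control cultures reached saturation at 30 °C; 1 = growth at the plate median or of vehicle wells; lower values mean less growth of the strain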
Conditions: S. cerevisiae deletion strains, growth OD

Measured: normalized growth

CS(=O)(=O)c1ccc([C@@H](O)[C@@H](CO)NC(=O)C(Cl)Cl)cc1
inactive: locus YAL013W, strain DEP1, hits give low values 0.978 | locus YAL021C, strain ccr4, hits give low values 1.05 | locus YAL026C, strain drs2, hits give low values 1.04 | locus YAL030W, strain snc1, hits give low values 1.01 | locus YBL061C, strain skt5, hits give low values 1.02 | locus YBR009C, strain hhf1, hits give low values 1.01 | locus YBR021W, strain FUR4, hits give low values 1.1 | locus YBR023C, strain chs3, hits give low values 1.04 | locus YBR171W, strain sec66, hits give low values 1.04 | locus YBR229C, strain ROT2, hits give low values 0.964 | locus YBR231C, strain swc5, hits give low values 1.02 | locus YBR279W, strain paf1, hits give low values 1.04 | locus YCL011C, strain gbp2, hits give low values 1.03 | locus YCL016C, strain dcc1, hits give low values 1.04 | locus YCL029C, strain bik1, hits give low values 0.981 | locus YCL069W, strain vba3, hits give low values 1.03 | locus YCR088W, strain abp1, hits give low values 1.03 | locus YDL005C, strain med2, hits give low values 1.02 | locus YDL035C, strain GPR1, hits give low values 0.988 | locus YDL040C, strain nat1, hits give low values 1.02 | locus YDL074C, strain BRE1, hits give low values 0.957 | locus YDL101C, strain DUN1, hits give low values 0.967 | locus YDL134C, strain PPH21, hits give low values 0.985 | locus YDL185W, strain tfp1, hits give low values 0.941 | locus YDL192W, strain arf1, hits give low values 0.981 | locus YDR001C, strain nth1, hits give low values 1.02 | locus YDR069C, strain doa4, hits give low values 1 | locus YDR101C, strain arx1, hits give low values 0.998 | locus YDR137W, strain rgp1, hits give low values 1.06 | locus YDR150W, strain NUM1, hits give low values 0.977 | locus YDR159W, strain sac3, hits give low values 0.942 | locus YDR162C, strain NBP2, hits give low values 0.954 | locus YDR195W, strain ref2 1.01 | locus YDR297W, strain sur2, hits give low values 1.02 | locus YDR318W, strain mcm21, hits give low values 0.998 | locus YDR334W, strain swr1, hits give low values 1.02 | locus YDR335W, strain msn5, hits give low values 1.04 | locus YDR388W, hits give low values 0.991 | locus YDR392W, strain spt3, hits give low values 0.947 | locus YDR502C, strain sam2, hits give low values 0.997 | locus YEL003W, strain gim4, hits give low values 1.01 | locus YEL037C, strain rad23, hits give low values 1.02 | locus YEL061C, strain CIN8 (second series), hits give low values 1.02 | locus YEL061C, strain CIN8, hits give low values 0.979 | locus YER015W, strain faa2, hits give low values 1.02 | locus YER016W, strain bim1, hits give low values 1.04 | locus YER110C, hits give low values 0.974 | locus YER111C, strain swi4, hits give low values 1.03 | locus YER155C, strain BEM2 (second series), hits give low values 1.03 | locus YER155C, strain BEM2, hits give low values 1 | locus YER167W, strain BCK2, hits give low values 0.985 | locus YFR010W, strain ubp6, hits give low values 1.02 | locus YGL078C, strain dbp3, hits give low values 1 | locus YGL086W, strain mad1, hits give low values 1 | locus YGL167C, strain pmr1, hits give low values 1.02 | locus YGL173C, strain kem1, hits give low values 1.02 | locus YGL227W, strain vid30, hits give low values 1.02 | locus YGL240W, strain doc1, hits give low values 0.996 | locus YGL248W, strain PDE1, hits give low values 0.968 | locus YGL253W, strain hxk2, hits give low values 1.05 | locus YGR078C, strain PAC10, hits give low values 0.993 | locus YGR135W, strain pre9, hits give low values 0.98 | locus YGR229C, strain SMI1, hits give low values 0.979 | locus YGR252W, strain gcn5, hits give low values 1.06 | locus YHR013C, strain ard1, hits give low values 1.05 | locus YHR027C, strain rpn1, hits give low values 1.02 | locus YHR030C, strain SLT2, hits give low values 0.983 and 0.994 | locus YHR079C, strain IRE1 (second series), hits give low values 0.998 | locus YHR079C, strain IRE1, hits give low values 0.982 | locus YHR094C, strain hxt1, hits give low values 0.991 | locus YHR129C, strain ARP1, hits give low values 0.989 | locus YHR142W, strain chs7, hits give low values 1.07 | locus YHR200W, strain rpn10, hits give low values 0.989 | locus YIL066C, strain RNR3, hits give low values 0.995 | locus YIL073C, strain SPO22, hits give low values 0.998 | locus YIL125W, strain kgd1, hits give low values 0.992 | locus YIR030C, strain dcg1, hits give low values 0.978 | locus YJL092W, strain hpr5, hits give low values 1.02 | locus YJL095W, strain BCK1 (second series), hits give low values 1.01 | locus YJL095W, strain BCK1, hits give low values 1 and 0.995 | locus YJL115W, strain asf1, hits give low values 1.04 | locus YJL129C, strain trk1, hits give low values 1.05 | locus YJL134W, strain LCB3, hits give low values 0.974 | locus YJL154C, strain vps35, hits give low values 1.03 | locus YJL164C, strain tpk1, hits give low values 1.01 | locus YJL166W, strain qcr8, hits give low values 1.02 | locus YJL168C, strain set2, hits give low values 0.985 | locus YJL187C, strain SWE1 (second series), hits give low values 0.975 | locus YJR043C, strain POL32, hits give low values 1.01 | locus YJR066W, strain TOR1, hits give low values 0.962 | locus YJR075W, strain HOC1, hits give low values 0.983
